# Test results from the supplement of paper PMC3334620.
# Whole data set: some 33,000 sequences, median “E-score (-0.5 to 0.5)” near -8e-05, cut for the highest 2% near 0.23. The sample holds the highest values, similar sequences and a random draw of the others, so the mix is not that of the screen.
# Target: T1, Nrg2 (UniProt P38082)
# T1 sequence: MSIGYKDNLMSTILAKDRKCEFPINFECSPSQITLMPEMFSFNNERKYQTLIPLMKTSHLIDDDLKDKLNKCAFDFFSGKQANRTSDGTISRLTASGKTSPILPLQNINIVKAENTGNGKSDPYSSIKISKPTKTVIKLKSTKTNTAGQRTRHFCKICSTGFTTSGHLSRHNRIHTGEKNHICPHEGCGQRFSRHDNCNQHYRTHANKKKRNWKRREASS
# Assay: PBM E-score (8-mer binding enrichment) (E-score (-0.5 to 0.5)); higher = stronger / more preferred TF binding
# Details: protein concentration: 100 nM; construct: GST-full length
# Protocol: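 Universal 'all 10-mer' protein binding microarrays (Agilent AMADID 015681) probed with GST-tagged S. cerevisiae TFs (full-length or DBD) made by in vitro transcription/translation (PURExpress), about 100-200 nM. Bound TF was detected with fluorescent anti-GST. Each ungapped 8-mer (which stands for itself and its reverse complement) is scored by the PBM enrichment score (E-score), a modified Wilcoxon-Mann-Whitney statistic from -0.5 to +0.5, computed with the Universal PBM Analysis Suite. Scale: above 0.35 generally sequence-specific binding.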
row,Sequence,PBM E-score
1,CAACAGGA,-0.152
2,AGCACGGG,-0.00766
3,TCCTAAAA,-0.251
4,ATGATGAA,0.31
5,GACTGAGA,-0.102
6,TGGGCCCA,0.306
7,GAAGGAAA,-0.238
8,GATACTGA,0.0997
9,CGCGCGGC,0.296
10,ATGTAGTA,0.154
11,AGAAGTAC,-0.0369
12,CAGGGACG,0.306
13,ACTGTATC,-0.0153
14,AGGGGCCC,0.276
15,CATAAGAA,0.254
16,CTTGGTCA,0.138
17,ACTAGGGC,-0.0479
18,CCCCTGGA,0.0369
19,GTACGTCA,-0.102
20,CCCGCATA,0.168
21,GAATATTC,0.24
22,CTAATTGC,0.0943
23,CTTGTTTC,0.0127
24,CAGGGACC,0.4
25,CACACCAA,0.063

row,Sequence,PBM E-score
1,CACCTGGG,-0.0933
2,AGGGTGCG,0.0103
3,CCATAGTA,0.0238
4,ACAGTTTC,0.259
5,CTTTCCAA,-0.0143
6,ATTAAAAT,0.174
7,ACTACTAC,0.0486
8,CTCCAACA,0.0834
9,ATATGGCA,0.00508
10,GACTGGGA,-0.0261
11,CCCCTTGA,0.2
12,GCTCGAGC,0.24
13,ATCAAAAG,0.00066
14,AAGGTAGG,0.00624
15,AATCGATC,0.0541
16,CTCGGCAC,0.0273
17,GCGGATAC,0.0466
18,ATCATTAA,0.171
19,GCTTGCTA,-0.0547
20,ATCCCTGA,0.256
21,GACTCTCA,-0.0326
22,AAACCGAT,-0.137
23,AAGATCGT,0.0712
24,CTTGATAA,0.147
25,CGCGCGGA,0.227

row,Sequence,PBM E-score
1,AAGACCGA,-0.018
2,CCTCGTAC,0.0199
3,ATGGAATC,0.267
4,ATAGGAAC,-0.0698
5,CCCTGACA,0.288
6,CAAAGGCA,-0.173
7,GGGCGTAC,0.0663
8,TATTAATA,0.152
9,GAGACGAA,-0.0342
10,GGTAGACC,-0.00427
11,CAGTTGCC,-0.092
12,CCCTGCGC,0.1
13,GACTACGC,-0.187
14,GCCTAAGA,-0.0546
15,ACGGTCCA,-0.162
16,CTCTCAAC,-0.121
17,CCTCTTGA,0.0273
18,AGTCAAGG,-0.174
19,CGAGATTA,0.252
20,CAGGCGCC,0.0447
21,ATTTAATA,0.247
22,CTCTGCAG,-0.0279
23,ATCGCGCG,0.241
24,AATCGAAG,0.264
25,ATTTCTCG,0.285

row,Sequence,PBM E-score
1,TATAAATA,0.255
2,GGTGGGAA,-0.0571
3,AAAATTCA,0.199
4,AAATCGAC,0.237
5,GAGTAATA,0.232
6,CGGTGAAG,-0.222
7,ATATCTCC,0.251
8,AAGGCCCA,-0.13
9,AATCGGAG,0.105
10,GGGGTCCA,0.27
11,AAACCATC,0.103
12,ATTCATAG,0.155
13,AGGGTTTG,0.172
14,CGCACAAG,0.0299
15,CTGCGATC,0.0398
16,CAAAACCC,0.222
17,ACAGGGAG,-0.147
18,AAGAGAAT,0.231
19,CAGACCAA,0.0347
20,AAACCCAA,0.0986
21,GCAGGGAC,0.28
22,CCGGACAA,0.058
23,TGTTGTAA,0.102
24,ATTTATCG,0.0781
25,AATTCAGT,-0.0207

row,Sequence,PBM E-score
1,AACTGCAT,0.232
2,GGGAGAAC,-0.189
3,ACATGCTC,0.00619
4,CTTTCACC,-0.0112
5,GGGGACTA,-0.0994
6,CCAAAAAA,0.18
7,AGCCCATC,-0.0428
8,CAGGTAGC,-0.212
9,AGAGGGAC,-0.0381
10,AGACCCAC,0.0598
11,CACCCTGA,0.201
12,CGCCCGCA,0.229
13,CTGGCCGA,-0.163
14,ATATAACA,0.078
15,CATTTGAA,0.0105
16,AAATATTC,0.127
17,GCAAGATA,0.229
18,CAGATATG,0.159
19,CAGGGGTC,0.302
20,TGCAACAA,0.00649
21,ACTAGAGT,-0.204
22,GATACCCC,0.0656
23,CCCTGGAG,0.05
24,GCCCTCAC,-0.177
25,CGCGCTAA,0.259

row,Sequence,PBM E-score
1,CGGCGCGC,0.256
2,ACCTCAAC,0.0405
3,CAGCCAGG,0.0441
4,ACAGCGAT,-0.201
5,ATTGCGTC,0.237
6,CGAAGACG,-0.0796
7,GGTCTAGA,-0.109
8,AATTCGCG,0.202
9,CATGCTAG,-0.00401
10,ATTATACC,0.18
11,AGGACCCA,-0.179
12,AAAGCAAA,0.102
13,GTACGAGA,0.0861
14,CAACAAGG,0.186
15,CAGAAAGG,0.0423
16,GCCCCAGC,0.0519
17,GCTAAGAA,-0.103
18,CGTACTTA,0.115
19,CGTTAAAG,0.00135
20,CAAATATG,-0.0116
21,CCATTTAA,-0.00324
22,AGTAGTTA,0.0579
23,GGAGGCAA,-0.141
24,CAATATTC,0.0479
25,CATCGCGC,0.0459

row,Sequence,PBM E-score
1,CCCGCCAC,0.269
2,CCCCTGAG,0.176
3,GTACTAGA,-0.00429
4,GGACATCA,0.0631
5,ATACTAAA,0.234
6,CCGCGGGA,0.284
7,TGCTTGAA,0.0462
8,ATATTTCC,0.206
9,CAGGGCGG,-0.0602
10,AACTACAT,-0.038
11,ATTCCACA,0.243
12,GTTGCCAA,0.0119
13,AAATTTCC,0.113
14,GTGAACGA,-0.00481
15,CACAGGCA,0.0159
16,CCAGACAG,-0.00394
17,CTTGCGTC,-0.00183
18,CAACACTA,0.147
19,CGCATTCA,0.0356
20,ACATAGTA,0.0458
21,CAGGGTCA,0.0802
22,GCAAGAAC,0.188
